Measured values from PubChem BioAssay (NCATS).
Records with an inconclusive call do not appear. Activity calls are given as the source filed them. Calls come from the whole dose curve; as a rule, active = well fitted inhibition curve with a large enough effect; inconclusive = small, poorly fitted or top-dose-only effect; inactive = flat fitted curve, though single readings scatter.

Key:
Assay in all cases: qHTS profiling for inhibitors of Plasmodium falciparum proliferation (AID 504749); note: nearly all actives have a fitted effect of over 60% in size
Conditions in all cases: P. falciparum in erythrocytes, SYBR Green DNA, 72 h; series mostly up to 28.7 µM
ATS189 = system: ATS189
Procedure, shortened: (§1)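 In a 72 h erythrocytic culture (37 C, humidified, 5% CO2) at 2.5% hematocrit and 0.3% starting parasitemia, compounds were tested; SYBR Green I in detergent lysis buffer stained parasite DNA overnight.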

CP185 = system: CP185
Procedure, shortened: as §1

CP191 = system: CP191
Procedure, shortened: as §1

CP192 = system: CP192
Procedure, shortened: as §1

CP194 = system: CP194
Procedure, shortened: as §1

CP201 = system: CP201
Procedure, shortened: as §1

CP237 = system: CP237
Procedure, shortened: as §1

CP238 = system: CP238
Procedure, shortened: as §1

CP247 = system: CP247
Procedure, shortened: as §1

CP262 = system: CP262
Procedure, shortened: as §1

CP265 = system: CP265
Procedure, shortened: as §1

CP266 = system: CP266
Procedure, shortened: as §1

CP268 = system: CP268
Procedure, shortened: as §1

CP305 = system: CP305
Procedure, shortened: as §1

DIV30 = system: DIV30
Procedure, shortened: as §1

HB3 = system: HB3
Procedure, shortened: as §1

P94_40 = system: P94_40
Procedure, shortened: as §1

PC49 = system: PC49
Procedure, shortened: as §1

TAB109 = system: TAB109
Procedure, shortened: as §1

TAB113 = system: TAB113
Procedure, shortened: as §1

Measured: Potency

COc1cccc2c1C(=O)c1c(O)c3c(c(O)c1C2=O)C[C@](O)(C(=O)CO)C[C@@H]3O[C@H]1C[C@H](N)[C@@H](O)[C@H](C)O1
inactive: ATS189 | CP185 | CP191 | CP192 | CP194 | CP201 | CP237 | CP238 | CP247 | CP262 | CP265 | CP266 | CP268 | CP305 | DIV30 | HB3 | P94_40 | PC49 | TAB109 | TAB113

CC1(C)[C@@H]2CC[C@]1(C)[C@@H](OC(=O)CSC#N)C2
inactive: ATS189 | CP185 | CP191 | CP192 | CP194 | CP201 | CP237 | CP238 | CP247 | CP262 | CP265 | CP266 | CP268 | CP305 | DIV30 | HB3 | P94_40 | PC49 | TAB109 | TAB113
